Source: PubChem BioAssay (Tox21)
Records with an inconclusive call do not appear. Activity calls are given as the source filed them. Unless noted, calls follow the shape of the full dose curve.

Tests used:
[1] = qHTS assay to identify small molecule agonists of the vitamin D receptor (VDR) signaling pathway - cell viability counter screen (AID 743224; active = well fitted curve in the direction sought with a large enough effect in the repeat runs; an effect the other way counts as inactive or inconclusive; also: series mostly up to about 63 µM; % is scaled to controls: 0 for no effect and ±100 for the full control effect; nearly all actives have a fitted effect of over 50% in size)
Summary of the method: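 Plated VDR-bla cells (4 h, 37C) received compound, incubated 16 h, then LiveBLAzer substrate 2 h RT; CellTiter-Glo added afterwards, luminescence read at 30 min.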

[2] = qHTS assay to identify small molecule antagonists of the vitamin D receptor (VDR) signaling pathway - cell viability counter screen (AID 743225; active = well fitted curve in the direction sought with a large enough effect in the repeat runs; an effect the other way counts as inactive or inconclusive; also: % is scaled to controls: 0 for no effect and ±100 for the full control effect; nearly all actives have a fitted effect of over 50% in size)
Summary of the method: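 Cells (VDR-UAS-bla HEK 293T) are plated, rested 4 h at 37C, dosed with compound and 3 nM final 1-alpha,25-dihydroxy vitamin D3, and incubated 16 h. Viability is taken from CellTiter-Glo luminescence in the reporter wells.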

[3] = qHTS assay to identify small molecule agonists of the NFkB signaling pathway (AID 1159509; active = well fitted curve in the direction sought with a large enough effect in the signal ratio in the repeat runs, not every such curve was filed as active; the % refers to the signal ratio; also: series mostly up to about 61 µM; % is scaled to controls: 0 for no effect and ±100 for the full control effect)
Summary of the method: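 ME-180 NFkB-bla, 2,000 cells/well, overnight plating; cpd pinned in DMSO, 5 h 37 C; B/G FRET substrate 1.5 h RT; ex 405, em 460/530 nm.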

[4] = qHTS assay to identify small molecule agonists of the NFkB signaling pathway - cell viability counter screen (AID 1159515); also: series mostly up to about 61 µM; % is scaled to controls: 0 for no effect and ±100 for the full control effect; nearly all actives have a fitted effect of over 55% in size
Summary of the method: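 Using the same wells as the NFkB reporter read, ME-180 NFkB-bla cells given compounds for 5 hr were assessed for viability via CellTiter-Glo, with luminescence taken after a 30 min room-temperature incubation.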

[5] = qHTS assay to identify small molecule agonists of the endoplasmic reticulum stress response signaling pathway - cell viability counter screen (AID 1159517);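 also: HeLa cells carrying an ER stress response element beta-lactamase reporter; series mostly up to about 61 µM; % is scaled to controls: 0 for no effect and ±100 for the full control effect; nearly all actives have a fitted effect of over 50% in size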
Summary of the method: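 ESRE-bla HeLa cells, 1,500 per well, seeded overnight then treated with compounds for 5 hr at 37 C. After the beta-lactamase read, viability in the same wells is measured by CellTiter-Glo luminescence after 30 min at room temperature.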

[6] = biological target: Nuclear receptor ROR-gamma (Homo sapiens) (UniProt P51449); assay: qHTS assay to identify small molecule antagonists of the retinoid-related orphan receptor gamma (ROR-gamma) signaling pathway (AID 1159521; active = well fitted curve in the direction sought with a large enough effect in the repeat runs; an effect the other way counts as inactive or inconclusive;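 also: CHO cells with doxycycline inducible ROR-gamma driving an RORE luciferase reporter; top concentration of the series differs between compounds; % is scaled to controls: 0 for no effect and ±100 for the full control effect; nearly all actives have a fitted effect of over 50% in size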)
Summary of the method: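 RORγ antagonism is scored from reduced reporter luminescence in Tet-on CHO cells. Induction used 1 uM final doxycycline hyclate for 16 h at 37 C, following a 2 h compound exposure.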

[7] = qHTS assay to identify small molecule agonists of the AP-1 signaling pathway - cell viability counter screen (AID 1159525); also: nearly all actives have a fitted effect of over 55% in size
Summary of the method: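 AP-1-bla ME-180 cells in Opti-MEM with 0.5% dialyzed FBS, compound exposure 5 h at 37 C in 15-point titration. Viability read in the same wells as ATP content by CellTiter-Glo luminescence, normalised to tetra-n-octylammonium bromide and DMSO controls.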

[8] = qHTS assay to identify small molecule agonists of the AP-1 signaling pathway (AID 1159526); also: % is scaled to controls: 0 for no effect and ±100 for the full control effect
[9] = qHTS assay to identify small molecule antagonists of the retinoid-related orphan receptor gamma (ROR-gamma) signaling pathway - cell viability counter screen (AID 1159520; active = well fitted curve in the direction sought with a large enough effect in the repeat runs; an effect the other way counts as inactive or inconclusive)
Summary of the method: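 Tet-on ROR gamma CHO cells were given compounds for 2 hr, then doxycycline hyclate at 1 uM final, and incubated 16 hr at 37 C. Viability was measured as ATP content by CellTiter-Glo luminescence.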

[10] = qHTS assay to identify small molecule agonists of the endoplasmic reticulum stress response signaling pathway (AID 1159516; active = well fitted activation curve with a large enough effect in the signal ratio in the repeat runs, not every such curve was filed as active; the % refers to the signal ratio; also: % is scaled to controls: 0 for no effect and ±100 for the full control effect)
Summary of the method: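 An ESRE-bla HeLa cell assay: compounds were pin-transferred from DMSO onto overnight-plated cells and left 5 hr at 37 C. Substrate was then loaded for 2 hr at room temperature before reading fluorescence at 460 nm and 530 nm.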

Cc1cc2c(cc1S(N)(=O)=O)S(=O)(=O)CCC2
inactive: Potency [1] | Potency [2] | outcome [3] | outcome [4] | outcome [5] | Potency [6] | Potency [7] | outcome [8]

CCOC(=O)c1cccc(N)c1
inactive: Potency [1] | Potency [2] | outcome [3] | outcome [4] | outcome [5] | outcome [9] | Potency [6] | Potency [7] | outcome [8]

Cc1cccn2c(=O)c(-c3nnn[nH]3)cnc12
inactive: Potency [1] | Potency [2] | outcome [3] | outcome [4] | outcome [5] | Potency [6] | viability change, negative = cytotoxic [7] -0.287% [at 15.8 µM] | outcome [8]

CCN1CCC[C@H]1CNC(=O)c1cc(S(N)(=O)=O)ccc1OC
inactive: Potency [1] | Potency [2] | outcome [3] | outcome [4] | outcome [5] | outcome [9] | Potency [6] | Potency [7] | outcome [8]

CCO[Si](CCC1CCC2OC2C1)(OCC)OCC (configuration not stated)
inactive: Potency [1] | Potency [2] | outcome [3] | outcome [4] | outcome [5] | outcome [9] | Potency [6] | Potency [7] | outcome [8]

CCc1cccc2c(CCO)c[nH]c12
inactive: Potency [1] | Potency [2] | outcome [3] | outcome [4] | outcome [5] | outcome [9] | Potency [6] | Potency [7] | outcome [8]

CC1(C)C(O)C(C)(C)C1O (configuration not stated)
inactive: Potency [1] | Potency [2] | outcome [3] | outcome [4] | outcome [5] | outcome [9] | Potency [6] | Potency [7] | outcome [8]

NS(=O)(=O)c1cc2c(cc1Cl)NC(C1CC3C=CC1C3)NS2(=O)=O (configuration not stated)
inactive: Potency [1] | Potency [2] | outcome [3] | outcome [4] | outcome [5] | outcome [9] | Potency [6] | Potency [7] | outcome [8]

OC1CCCCC1c1ccccc1 (configuration not stated)
inactive: Potency [1] | outcome [3] | outcome [10] | outcome [5] | outcome [9] | Potency [6] | Potency [7] | outcome [8]

CS(=O)(=O)O
inactive: Potency [1] | Potency [2] | outcome [3] | outcome [4] | outcome [5] | outcome [9] | Potency [6] | Potency [7] | outcome [8]

NC(=O)c1ccc([N+](=O)[O-])cc1
inactive: Potency [1] | Potency [2] | outcome [3] | outcome [4] | outcome [5] | outcome [9] | Potency [6] | Potency [7] | outcome [8]

CCCCNC(=O)NCCCC
inactive: Potency [1] | outcome [3] | outcome [10] | outcome [5] | outcome [9] | Potency [6] | Potency [7] | outcome [8]

Nc1c2c(nc3ccccc13)CCCC2O (configuration not stated)
inactive: Potency [1] | Potency [2] | outcome [3] | outcome [4] | outcome [5] | outcome [9] | Potency [6] | Potency [7] | outcome [8]

FC1(F)C(F)(F)C(F)(F)C2(F)C(F)(F)C(F)(F)C(F)(F)C(F)(F)C2(F)C1(F)F (configuration not stated)
inactive: Potency [1] | outcome [3] | outcome [4] | outcome [5] | outcome [9] | Potency [6] | Potency [7] | outcome [8]

Cc1cnc(NS(=O)(=O)c2ccc(N)cc2)nc1
inactive: Potency [1] | outcome [3] | outcome [10] | outcome [5] | outcome [9] | Potency [6] | Potency [7] | outcome [8]

COc1ccc(CCN(C)CCCC(C#N)(c2cc(OC)c(OC)c(OC)c2)C(C)C)cc1OC (configuration not stated)
inactive: Potency [1] | Potency [2] | outcome [3] | outcome [4] | outcome [5] | outcome [9] | Potency [6] | Potency [7] | outcome [8]

COCCc1ccc(OCC(O)CNC(C)C)cc1 (configuration not stated)
inactive: Potency [1] | Potency [2] | outcome [3] | outcome [4] | outcome [5] | outcome [9] | Potency [7] | outcome [8]

COCCCOCCCOC
inactive: Potency [1] | Potency [2] | outcome [3] | outcome [4] | outcome [5] | outcome [9] | Potency [6] | Potency [7] | outcome [8]

NC(CSCC(=O)O)C(=O)O (configuration not stated)
inactive: Potency [1] | Potency [2] | outcome [3] | outcome [4] | outcome [5] | outcome [9] | Potency [6] | Potency [7] | outcome [8]

Nc1ccc(S(=O)(=O)Nc2ccnn2-c2ccccc2)cc1
inactive: Potency [1] | outcome [3] | outcome [4] | outcome [5] | activity, negative = cytotoxicity [9] 2.08% [at 19 µM] | Potency [6] | viability change, negative = cytotoxic [7] 2.53% [at 15.8 µM] | outcome [8]

Cc1cc(O)cc2c1O[C@](C)(CCC[C@H](C)CCC[C@H](C)CCCC(C)C)CC2
inactive: Potency [1] | outcome [3] | outcome [4] | outcome [5] | outcome [9] | Potency [6] | Potency [7] | outcome [8]

C[N+](C)(C)CC(O)CC(=O)[O-] (configuration not stated)
inactive: Potency [1] | Potency [2] | outcome [3] | outcome [4] | outcome [5] | Potency [6] | Potency [7] | outcome [8]

CCN1CCC[C@H]1CNC(=O)c1c(O)c(Cl)cc(Cl)c1OC
inactive: Potency [1] | Potency [2] | outcome [3] | outcome [4] | outcome [5] | outcome [9] | Potency [6] | Potency [7] | outcome [8]
